Data on six compounds can be found in PubChem BioAssay.

The subject of experiment [1] is Human papillomavirus type 1a protein E7 (residues 44-93). The experiment in a line: small molecules binding HPV E7 44-93 – biochemical, small-molecule microarray, residues 44-93, 635 nm fluorescence, primary screen (AID 1108).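 Note: E7 fragment applied at 1 µg/mL in TBST for 1 h at 4 C; score combines spot fluorescence with its signal to noise ratio.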 The note with it: fluorescence 635 nm, higher = more signal.
Experiment [2] can be described thus: hepatitis C replication reporter changes, two-sided – Huh7 cells, luciferase reporter, HCV replication inhibitor project, primary screen (AID 1109).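 Note: huh7 hepatoma cells harbouring a luciferase neomycin HCV replicon reporter; luciferase luminescence as measure of HCV replicon replication; test concentration not given here.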 The note with it: Huh7 HCV replicon luciferase reporter, 48 h; higher = more signal. On the technique in general: A reporter such as luciferase makes a cellular process visible.
Experiment [3] deals with Left-right determination factor 2 (Homo sapiens) (UniProt O00292). Put plainly: small molecules binding LEFTY2 protein – biochemical, small-molecule microarray, 635 nm fluorescence scan, primary screen (AID 1110). The note with it: higher = more signal.
Chain of Left-right determination factor 2 (Homo sapiens) (O00292 whole entry, looked up): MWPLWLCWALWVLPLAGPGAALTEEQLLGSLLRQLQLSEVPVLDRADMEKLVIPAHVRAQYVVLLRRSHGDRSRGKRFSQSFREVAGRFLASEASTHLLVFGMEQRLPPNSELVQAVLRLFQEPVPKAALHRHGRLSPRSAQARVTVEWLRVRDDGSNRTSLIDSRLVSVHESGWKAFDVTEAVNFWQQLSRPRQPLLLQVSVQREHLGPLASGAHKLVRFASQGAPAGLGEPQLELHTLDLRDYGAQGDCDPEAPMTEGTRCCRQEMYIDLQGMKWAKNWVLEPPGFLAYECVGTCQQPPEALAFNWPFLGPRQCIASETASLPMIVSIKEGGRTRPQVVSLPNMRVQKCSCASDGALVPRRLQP
The target in experiment [4] is Calmodulin-1 (Homo sapiens) (UniProt P0DP23). Put plainly: small molecules binding calmodulin-1 with EGTA – biochemical, small-molecule microarray, Cy5-labelled CALM1, profiling panel (AID 1111).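 Note: labelled calmodulin applied in Tris saline Tween buffer holding calcium plus EGTA and DTT.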 The note with it: Cy5-CALM1 binding fluorescence, higher = more signal.
Experiment [5] has the same target. Put plainly: small molecules binding Ca-loaded calmodulin-1 – biochemical, small-molecule microarray, Cy5-labelled CALM1, plus calcium, artefact control for SMM control-protein annotation, profiling panel (AID 1112).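 Note: score merges spot fluorescence with signal to noise from triplicate slides.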 The note with it: Cy5-CALM1 binding fluorescence, higher = more signal.
The nature of experiment [6]: probe aWnt5a binding to arrayed compounds – biochemical, biotinylated probe, 635/667 nm fluorescence, primary screen (AID 1113).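 Note: score merges 667 nm fluorescence intensity with signal-to-noise per printed feature.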 The note with it: small-molecule microarray, higher = more signal.
Experiment [7] in a line: probe aShh binding to arrayed compounds – biochemical, biotinylated probe, 635/667 nm fluorescence, primary screen (AID 1114).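 Note: probe is biotin-labelled aShh protein from a stem cell growth factor screen; measures binding of labelled protein to compounds printed on the slide; score merges feature fluorescence at 667 nm with signal-to-noise.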 The note with it: small-molecule microarray, higher = more signal.
Experiment [8] can be described thus: probe aNog binding to arrayed compounds – biochemical, biotinylated probe, 635/667 nm fluorescence, primary screen (AID 1115).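 Note: probe is biotinylated aNog protein used at 0.15 µg/mL for 1 h at 4 C; z-score combines 667 nm fluorescence of each spot with its signal to noise.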 The note with it: small-molecule microarray, higher = more signal.
The target in experiment [9] is Torsin-1A-interacting protein 1 (Homo sapiens) (UniProt Q5JTV8). The experiment in a line: compound microarray binding of lysate hLAP1 – cell lysate, small-molecule microarray, COS7 lysate, 635/667 nm fluorescence, primary screen (AID 1116). The note with it: 635 nm fluorescence, higher = more signal.
Chain of Torsin-1A-interacting protein 1 (Homo sapiens) (Q5JTV8 whole entry, looked up): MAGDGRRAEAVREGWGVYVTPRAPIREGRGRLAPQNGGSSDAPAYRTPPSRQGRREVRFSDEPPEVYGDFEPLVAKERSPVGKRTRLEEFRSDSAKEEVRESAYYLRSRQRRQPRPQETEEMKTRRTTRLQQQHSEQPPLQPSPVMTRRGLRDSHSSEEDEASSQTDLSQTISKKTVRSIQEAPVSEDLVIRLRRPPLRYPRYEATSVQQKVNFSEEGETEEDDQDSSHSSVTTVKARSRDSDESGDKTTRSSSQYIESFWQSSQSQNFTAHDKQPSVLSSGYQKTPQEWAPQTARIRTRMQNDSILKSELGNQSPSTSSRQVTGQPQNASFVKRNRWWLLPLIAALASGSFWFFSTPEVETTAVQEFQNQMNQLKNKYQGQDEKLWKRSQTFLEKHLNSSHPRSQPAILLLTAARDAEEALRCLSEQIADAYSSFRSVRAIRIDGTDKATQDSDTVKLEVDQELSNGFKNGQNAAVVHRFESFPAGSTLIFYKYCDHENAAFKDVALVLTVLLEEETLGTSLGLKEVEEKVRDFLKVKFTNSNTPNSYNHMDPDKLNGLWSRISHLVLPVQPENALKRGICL
The target of experiment [10] is Alpha-bungarotoxin (Bungarus multicinctus) (UniProt P60615). Put plainly: compounds binding labelled alpha-BTX control protein – biochemical, small-molecule microarray, Alexa647 label, 635/667 nm fluorescence, artefact control for SMM control protein annotation, profiling panel (AID 1117). The note with it: alpha-BTX-A647 binding fluorescence, higher = more signal.
Chain of Alpha-bungarotoxin (Bungarus multicinctus) (P60615 whole entry, looked up): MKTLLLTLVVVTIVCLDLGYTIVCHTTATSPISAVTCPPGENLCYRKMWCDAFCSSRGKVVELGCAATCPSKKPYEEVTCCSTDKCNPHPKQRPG
Another experiment concerns the target Albumin (Bos taurus) (UniProt P02769). The experiment in a line: compounds binding labelled BSA control protein – biochemical, small-molecule microarray, Alexa647 label, 635/667 nm fluorescence, artefact control for SMM control protein annotation, profiling panel (AID 1118).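 Note: score merges 667 nm emission intensity and signal-to-noise per printed compound spot.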 The note with it: BSA-A647 binding, fluorescence 635 nm, higher = more signal.
A short description of experiment [11]: probe aXIP binding to arrayed compounds – biochemical, NeuroSMM set, 635/667 nm fluorescence, primary screen (AID 1119).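 Note: probe is the protein aXip251-270 applied at 1 µg/mL to compound-printed slides; binding of probe to printed compounds measured as 667 nm fluorescence plus signal to noise.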 The note with it: small-molecule microarray, higher = more signal, called active from +8 up or from −8 down.
A short description of experiment [12]: probe aNOTCH3 binding on compound microarray – biochemical, small-molecule microarray, 635/667 nm fluorescence, primary screen (AID 1120).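 Note: probe is a biotin-tagged antibody raised against NOTCH3 rather than NOTCH3 protein; score merges spot fluorescence near 667 nm with spot signal to noise.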 The note with it: higher = more signal.
Experiment [13] is described as follows: probe aNOTCH2 binding on compound microarray – biochemical, small-molecule microarray, 635/667 nm fluorescence, primary screen (AID 1121).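 Note: score merges feature fluorescence read at 667 nm with its signal to noise.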 The note with it: higher = more signal.
Experiment [14] addresses Carbonic anhydrase 2 (Homo sapiens) (UniProt P00918). The experiment in a line: compounds binding carbonic anhydrase 2 – biochemical, small-molecule microarray, Alexa647-labelled CAII, profiling panel (AID 1122). The note with it: CAII-A647 binding fluorescence, higher = more signal.
The nature of experiment [15]: COS7 lysate on small-molecule microarray, probe aHis, 635 nm (AID 1123).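 Note: z-score combines 667nm fluorescence intensity with signal-to-noise per printed compound spot.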 The note with it: COS7 cell lysate, fluorescence, higher = more signal.
Experiment [16] in a line: probe aLAP1 signal on lysate-treated microarray – cell lysate, small-molecule microarray, COS7 lysate, primary screen (AID 1124).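 Note: lysate comes from COS7 cells expressing LAP1 and is applied at 0.3 µg/mL; score merges spot fluorescence near 667 nm with signal-to-noise over triplicate slides.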 The note with it: probe aLAP1, fluorescence, higher = more signal.
A further experiment relates to Sam68 (KHDRBS1). Put plainly: compounds binding KHDRBS1 protein – biochemical, small-molecule microarray, 635 nm fluorescence, primary screen (AID 1125).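 Note: score merges 667 nm channel intensity with signal to noise over triplicate slides.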 The note with it: higher = more signal.
Experiment [17] deals with Chordin-like protein 2 (CHRDL2). The experiment in a line: compounds binding chordin-like 2 – biochemical, small-molecule microarray, 635 nm fluorescence, primary screen (AID 1126).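 Note: printed compound slides probed with Chrdl2 protein at 4 µg/mL for 1 h at 4 C; score merges 667 nm emission intensity with signal to noise over three replicate slides.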 The note with it: fluorescence 635 nm, higher = more signal.
In experiment [18] the target is Concanavalin-A (Canavalia ensiformis) (UniProt P02866). The experiment in a line: compounds binding concanavalin A lectin – biochemical, small-molecule microarray, Alexa647 label, 635 nm, artefact control for SMM control protein annotation, primary screen (AID 1127).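 Note: z combines 667 nm emission intensity with signal-to-noise across three replicate slides.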 The note with it: ConA-A647 binding fluorescence, higher = more signal.
Chain of Concanavalin-A (Canavalia ensiformis) (P02866 whole entry, looked up): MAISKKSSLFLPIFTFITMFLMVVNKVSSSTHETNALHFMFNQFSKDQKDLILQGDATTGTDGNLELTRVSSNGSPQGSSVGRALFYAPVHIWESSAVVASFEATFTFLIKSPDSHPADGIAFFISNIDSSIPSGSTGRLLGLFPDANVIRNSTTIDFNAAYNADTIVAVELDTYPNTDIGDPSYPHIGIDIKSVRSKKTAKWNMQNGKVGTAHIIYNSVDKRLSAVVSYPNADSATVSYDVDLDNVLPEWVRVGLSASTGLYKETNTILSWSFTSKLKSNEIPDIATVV

The source made the active and inactive calls.

Chain of Albumin (Bos taurus) (P02769 whole entry, looked up): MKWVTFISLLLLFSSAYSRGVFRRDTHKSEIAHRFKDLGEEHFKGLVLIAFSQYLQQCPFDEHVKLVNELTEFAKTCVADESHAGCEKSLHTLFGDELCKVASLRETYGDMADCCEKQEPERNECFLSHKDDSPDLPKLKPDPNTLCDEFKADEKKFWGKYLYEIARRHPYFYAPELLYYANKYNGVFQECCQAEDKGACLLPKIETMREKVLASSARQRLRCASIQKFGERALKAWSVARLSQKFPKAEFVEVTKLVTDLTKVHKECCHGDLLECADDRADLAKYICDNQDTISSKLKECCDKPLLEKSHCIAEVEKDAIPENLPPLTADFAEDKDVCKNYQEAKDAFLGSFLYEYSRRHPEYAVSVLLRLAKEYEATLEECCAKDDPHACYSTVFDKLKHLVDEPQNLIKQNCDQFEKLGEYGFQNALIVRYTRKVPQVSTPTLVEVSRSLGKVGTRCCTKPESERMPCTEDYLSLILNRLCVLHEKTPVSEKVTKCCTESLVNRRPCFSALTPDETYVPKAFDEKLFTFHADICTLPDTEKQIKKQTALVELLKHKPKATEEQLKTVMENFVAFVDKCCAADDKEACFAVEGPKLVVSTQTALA

With `O=C1OCCC/C=C\[C@H]2OC34C=CCN(Cn5nnc6ccccc65)C(=O)[C@H]3N(CCO)C(=O)[C@@H]4C12` (stereo not given in full), the composite z-score in experiment [1] is -0.249; in [3], -1.84; in [4] it was -0.173; in experiment [5], 0.963; in [6], -0.187; in experiment [7], 0.022. Further, the composite z-score in [8] is 0.235; in experiment [9], -0.482; in [10] it was -0.601; with Albumin (Bos taurus) it was 0.926; in [12], 0.0004; in experiment [13] it was -0.0073. For the same compound, the composite z-score in experiment [14] is 0.987; in [15], 0.207; in [16], 0.136; with Sam68 (KHDRBS1) it was -0.642; in [17], -1.89; in experiment [18], 0.216. In addition, the z-score in [2] was -0.317. Besides, the composite Z-score in experiment [11] is 0.605 (inactive).

As to `CC(C)C(=C=CC[C@@H](O)c1ccccc1OCCO)CCO`, the composite z-score in experiment [1] is -0.79; in experiment [3], 0.156; in experiment [4], 0.084; in experiment [5], -0.21; in [6] it was -0.0836; in experiment [7], -0.0471. The composite z-score is -0.371 in experiment [8]; -0.549 in experiment [9]; 0.606 in experiment [10]; 0.0824 with Albumin (Bos taurus); -0.0311 in [12]; -0.115 in experiment [13]. In addition, the composite z-score was 0.374 in [14]; -0.501 in experiment [15]; -0.412 in experiment [16]; 0.615 with Sam68 (KHDRBS1); 0.0551 in experiment [17]; 0.542 in [18]. In experiment [2], this compound registered a z-score of -1.49. Besides, the composite Z-score in experiment [11] is -0.519 (inactive).

Take `C[C@@]1([C@@H](NC(=O)c2ccccc2)c2ccc(-c3ccccc3)cc2)C[C@H]1C1CCCCC1`: the composite z-score was -0.752 in [1]; -0.535 in [3]; 1.32 in experiment [4]; 1.19 in experiment [5]; -0.006 in experiment [6]; -0.353 in experiment [7]. Moreover, the composite z-score in experiment [8] was 0.18; in experiment [9], 0.294; in [10] it was -0.272; with Albumin (Bos taurus), 0.373; in experiment [12], 0.106; in [13] it was 0.378. Besides, the composite z-score is -0.137 in experiment [14]; 0.121 in experiment [15]; -0.0002 in experiment [16]; -1.66 in the experiment on Sam68 (KHDRBS1); -1.51 in experiment [17]; -0.867 in [18]. Moreover, the z-score in [2] amounted to 0.602. Moreover, the composite Z-score in experiment [11] is 0.309 (inactive).

`N#Cc1ccc(NN2C(C(O)c3c(F)cccc3Cl)C=CC3C(=O)N(c4ccccc4)C(=O)C32)cc1` (stereo not given): the composite z-score in experiment [1] was 1.47; in [3], 0.21; in experiment [4], 2.51; in experiment [5], 1.07; in experiment [6], 0.0724; in experiment [7] it was -0.195. Besides, the composite z-score is 1.65 in [8]; 2.65 in [9]; 1.59 in [10]; 1.09 in the experiment with Albumin (Bos taurus); -0.095 in experiment [12]; 0.0563 in [13]. The composite z-score was 0.396 in experiment [14]; 3.25 in experiment [15]; 1.55 in experiment [16]; 1.29 in the experiment on Sam68 (KHDRBS1); -0.768 in [17]; 1.13 in [18]. Besides, the z-score in experiment [2] is -0.57. In experiment [11], the composite Z-score was 0.238 (inactive).

In the case of `CN1C(=O)C2C=CC(C(O)c3ccc(I)cc3)N(N3CCCCC3)C2C1=O` (stereo not given), the composite z-score turned out to be 1.43 in experiment [1]; 0.0759 in experiment [3]; 1.64 in experiment [4]; 0.219 in [5]; 0.0599 in experiment [6]; 0.184 in experiment [7]. The composite z-score was 1.34 in experiment [8]; 1.19 in [9]; 1.22 in experiment [10]; 0.999 with Albumin (Bos taurus); 0.748 in [12]; 0.0196 in experiment [13]. Also, the composite z-score in [14] was 0.608; in [15] it was 2.85; in [16] it was 0.879; in the experiment with Sam68 (KHDRBS1), 1.32; in experiment [17], -0.119; in experiment [18], 1.15. This compound also returned a z-score in experiment [2] of -0.435. Moreover, the composite Z-score in experiment [11] is 0.891 (inactive).

Turning to `C=CCNC(=O)[C@@H]1[C@H]2C(=O)O[C@H](c3ccccc3)[C@H](c3ccccc3)N2[C@H](c2ccccc2OCCO)[C@@]12C(=O)N(C(=O)OCCOC)c1ccc(C#CCNC(N)=O)cc12`, the composite z-score was 1.36 in [1]; 0.213 in [3]; 1.58 in experiment [4]; 0.27 in [5]; -0.0196 in experiment [6]; -0.739 in experiment [7]. Besides, the composite z-score in experiment [8] was 0.658; in [9] it was 0.96; in experiment [10] it was 1.76; with Albumin (Bos taurus), 0.79; in [12], 0.184; in [13] it was -0.0772. The composite z-score in experiment [14] was 0.247; in experiment [15], 1.47; in experiment [16], 0.546; with Sam68 (KHDRBS1), 1.32; in experiment [17], -0.182; in experiment [18], 0.959. Moreover, the z-score in experiment [2] was -1.19. Also, the composite Z-score in [11] is -0.105 (inactive).
